FLuc inh – Photinus pyralis luciferase inhibition | P08659 | purified P. pyralis luciferase, luminescence, biochemical | Potency, µM (highest dose often 115 µM), usual class: inhibitors | hit rate 2.5% among 76,000; note: nearly all actives have a fitted effect of over 65% in size
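Luminescence read by CCD imaging after purified firefly luciferase (10nM final) was added to substrate buffer holding 10uM D-luciferin and 10uM ATP, pH 7.5, pre-dosed with compound.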
GPT2 inh – GPT2 alanine aminotransferase inhibition; AID 1671188; hit rate 0.25% among 100,000; Recombinant GPT2, coupled pyruvate oxidase/HRP Amplex Red fluorescence; Potency, µM (series often up to 57.7 µM), usual class: inhibitors; note: nearly all actives have a fitted effect of over 60% in size
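Fluorescence read-out: pyruvate from GPT2 turnover coupled to pyruvate oxidase, HRP and Amplex Red (0.2mM ThPP, 0.2U/mL PO and HRP, 50uM Amplex final). Substrates 250uM a-KG, 2mM L-alanine; enzyme 10ng/uL; 30 min RT.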
NIH3T3 tox – NIH 3T3 cell cytotoxicity | NIH 3T3 viability, CellTiter-Glo ATP luminescence, 48-72 h | Potency, µM (highest dose often 96.7 µM), usual class: inhibitors | AID 1345082 | hit rate 4.3% among 94,000; note: nearly all actives have a fitted effect of over 55% in size
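Mouse fibroblast NIH 3T3 cells, 400 per well, received compound via pintool and were incubated for 48 or 72 hr prior to CellTiter-Glo ATP luminescence measurement.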
HEK cytotox – cytotoxic compounds in HEK 293 cells; HEK 293 viability, ATP luminescence (CellTiter-Glo), 48-72 h; Potency, µM (highest dose often 115 µM), hits mostly inhibitors; hit rate 6.6% among 94,000; AID 1345083; note: nearly all actives have a fitted effect of over 60% in size
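Cytotoxicity was scored by loss of ATP-coupled luminescence (CellTiter-Glo) in HEK 293 cells. Compound treatment ran 48 or 72 hr at 37 degree Celsius, 5% CO2, 95% humidity.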
NPR1 antag – antagonists of human natriuretic peptide receptor Npr1. Potency, µM (series often up to 46.3 µM), hits mostly inhibitors. hit rate 1.6% among 76,000. P16066. AID 1347048. HEK293 hNpr1 GloSensor cGMP, ANP-stimulated luminescence; calls by dose curve; note: nearly all actives have a fitted effect of over 60% in size
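Compound pre-incubated 30 min at room temperature on GloSensor-loaded HEK293 cells stably carrying hNpr1 and the pGS-40F cGMP biosensor. Stimulation uses hNppA at 0.1 nM final; luminescence is taken at baseline and 20 min post-agonist.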
Hits are given with their value; . = inactive; ? = inconclusive; / = no result given. An excerpt weighted towards active compounds, which were near 10% of everything screened. Unless noted, calls come from the whole dose curve; as a rule, active = well fitted curve in the direction sought with a large enough effect; inconclusive = small, poorly fitted or top-dose-only effect, or another doubt; inactive = no such curve, though single readings can be large; an effect the other way counts as inactive or inconclusive.

SMILES	FLuc inh	GPT2 inh	NIH3T3 tox	HEK cytotox	NPR1 antag
Cc1ccccc1-c1cnc2[nH]cc(CC(=O)NCCN(C)C)c2c1	.	.	?	40µM	.
COCCN[C@@H]1C[C@@H]2c3[nH]c4ccccc4c3C[C@@H](C(=O)OC)N2[C@H](c2ccc(C(C)C)cc2)C1	.	?	28µM	?	?
O=C(NCC1CCCCC1)C1CCCCN1Cc1ccc(-c2ccsc2)cc1 (configuration not stated)	/	.	?	?	/
COc1ccc(N2CCN(C(=O)Cn3c(-c4cccc(Cl)c4)nc(C)c(CCO)c3=O)CC2)cc1	.	.	.	45µM	.
O=C(Nc1ccc(F)cc1)C1CCCN(Cc2cccc(-c3cccs3)c2)C1 (configuration not stated)	/	/	?	40µM	/
O=C1CC2(CCN(Cc3ccc(F)cc3)CC2)Oc2ccccc2N1c1ccccc1	.	.	?	50µM	.
CC(=O)Nc1cccc(OCc2nnc(C(=O)N3CCC[C@@H]3c3ccc(Br)cc3)n2Cc2ccccc2)c1	.	.	22.4µM	31.6µM	.
Cc1cc(C)cc(-c2ccc(CN3CCCC(NC(=O)c4cccnc4)C3)cc2)c1 (configuration not stated)	/	.	20µM	20µM	/
COc1ccc(NC(=O)N2C[C@@H](F)C[C@H]2C(=O)N2CCc3ccccc3C2)cc1	/	.	.	.	/
COc1ccc(C2(C(=O)NC3CCCc4c3[nH]c3c(Cl)cccc43)CCOCC2)cc1 (configuration not stated)	.	.	22µM	45µM	?
C[S+](=O)([O-])CCn1ncc2cc(OCC3CCN(CCC(F)(F)F)CC3)ccc21	?	.	.	?	.
CC(=O)c1cccc(NC(=O)CN2C(=O)NC3(CCC(C(C)(C)C)CC3)C2=O)c1 (configuration not stated)	.	.	40µM	?	.
O=C(Cc1ccc(Cl)cc1)NC1CCN(CCn2nc3n(c2=O)CCCC3)C1 (configuration not stated)	/	/	.	.	/
COc1ccccc1-c1nnc2ccc(C(=O)N3CCN(C(C)=O)CC3)cn12	/	.	.	.	/
O=C(Cc1c[nH]c2ncc(-c3ccccc3)cc12)NCC1CCOCC1	.	.	?	79µM	.
O[C@H]1CC[C@@H](Cc2cc(-c3ccccc3)on2)O[C@@H]1CNC1CCCCC1	.	.	?	100µM	.
COCc1cc(C[C@@H]2C[C@H](NS(C)(=O)=O)C2(C)C)no1	.	.	.	.	.
CC1(C)CC2C(C1)C1(C)CCC13OC3(CO)C2O (configuration not stated)	/	.	/	/	/
O=C(NCCCN1CCCCC1)C1(CCO)CC12CCOCC2 (configuration not stated)	/	.	.	.	/
COc1ccc(CNC(=O)c2noc(-c3ccc(C)cc3)n2)cc1	.	.	.	.	.
Cc1ccc(NC(=O)C2CCc3nnc(CN[S+](=O)([O-])c4ccccc4Cl)n32)cc1 (configuration not stated)	/	.	?	.	/
COCC1(O)CCOC2(CCN(C(=O)c3cccs3)CC2)C1 (configuration not stated)	/	.	.	.	/
COc1ccc(-c2cc(-c3cccnc3)cn3cncc23)cc1	.	.	40µM	?	.
CN(Cc1cccnc1)c1ccc2ncc(Nc3ccc(F)cc3)n2n1	.	?	?	79.4µM	?
O=C(Nc1cccc(Br)c1)N1CCC2(CC1)SCC(=O)N2Cc1ccccc1	.	.	15.8µM	50.1µM	.
SMILES	FLuc inh	GPT2 inh	NIH3T3 tox	HEK cytotox	NPR1 antag
Cc1cc(C2CCCN2C(=O)c2ccc(-c3ccccc3Cl)o2)no1 (configuration not stated)	?	.	?	44.7µM	.
O=[S+]([O-])(c1ccccc1)N1CCN(c2nccc(Nc3ccccc3Cl)n2)CC1	/	.	28.2µM	?	/
O=C(NCCc1ccc(Cl)cc1)C1CCN(C(=O)c2ccc(-c3cccs3)cc2)CC1	/	/	?	45µM	/
CC1(C)[C@H](Cc2cc(CN3CCN(c4ccccc4)CC3)on2)C[C@@H]1NCC1CC1	.	.	?	89µM	.
O=C(Nc1nc2ccccc2s1)C1CC(=O)N(c2n[nH]c3cccc(F)c23)C1 (configuration not stated)	.	.	25µM	13µM	.
CCOC(=O)C1(Cc2cccc(OC)c2)CCCN(C(=O)COc2ccccc2)C1 (configuration not stated)	35µM	.	.	?	.
O=C(NC1CCN(Cc2cccc(-c3cccs3)c2)CC1)c1ccc(Cl)cc1	/	.	.	?	/
COc1cccc(S(=O)(=O)N2CCC3(CC2)C(OC)CN3c2cccc(F)c2)c1 (configuration not stated)	.	.	.	.	.
COc1ccc(C(=O)NCc2nnc3c(-c4nc(C(C)C)no4)cccn23)cc1F	.	.	.	.	.
